# “And” between values parts separate entries of the source, which are not always exact repeats. Equal entries are not always repeated. Inconclusive results are not listed. Entries that show only a call come without a potency. The source holds several records for some structures; these can differ, active in one and inactive in another. The source made the active and inactive calls. Calls come from the whole dose curve; as a rule, active = well fitted curve in the direction sought with a large enough effect; inconclusive = small, poorly fitted or top-dose-only effect, or another doubt; inactive = no such curve, though single readings can be large; an effect the other way counts as inactive or inconclusive.
# How the values were obtained:
# [1] = qHTS Screen of the MIPE 4.0 Collection Against Ewings Sarcoma (TC32) (AID 1259256); settings: TC32 Ewing sarcoma viability, CellTiter-Glo, 48 h; series mostly up to 45.8 µM; note: nearly all actives have a fitted effect of over 45% in size; note: potency is the fitted concentration of half-maximal effect
# Method in brief: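 Dose series incubated 48 h with cells in RPMI plus 5% FBS, glutamine and penicillin/streptomycin; cell viability then quantified via CellTiter-Glo.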
# [2] = qHTS assay to identify small molecule inhibitors of chordoma cells - UCH-1 (AID 1259355); settings: UCH-1 chordoma viability, CellTiter-Glo, 48 h, combination, with auranofin plus four topoisomerase inhibitors; series mostly up to 46.1 µM; note: nearly all actives have a fitted effect of over 55% in size; note: potency is the fitted concentration of half-maximal effect
# Method in brief: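 Cells (800/well) were seeded and left overnight at 37 C, 5% CO2, then treated with drugs at 15 concentrations plus a combination mix of auranofin, camptothecin, doxorubicin, rubitecan and topotecan. Viability after 48hr was read by CellTiter-Glo luminescence.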
# [3] = qHTS assay to identify small molecule inhibitors of chordoma cells - UCH-2 (AID 1259356); settings: UCH-2 chordoma viability, CellTiter-Glo ATP luminescence, 48 h; series mostly up to 46.1 µM; note: potency is the fitted concentration of half-maximal effect
# [4] = P-glycoprotein substrates identified in KB-8-5-11 adenocarcinoma cell line, qHTS therapeutic library screen (AID 1346987); settings: KB-8-5-11 (P-gp overexpressing) viability, CellTiter-Glo, 72 h; series mostly up to 44.5 µM; note: nearly all actives have a fitted effect of over 65% in size; note: potency is the fitted concentration of half-maximal effect
# Method in brief: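 KB-8-5-11, a colchicine-selected P-gp-overexpressing KB-3-1 subline, was grown without colchicine for the assay. Cells were seeded at 500 cells/well, dosed in concentration-response and incubated 72 h at 37 degree C, 5% CO2. Viability was read by CellTiter-Glo luminescence.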
# [5] = Identifying Small Molecule Inhibitors of Pancreatic Cancer Stem Cells (SN12C, Adherent) (AID 1259358); settings: viability/growth inhibition; series mostly up to 46.1 µM;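 note: cell survival measured after 48 h of compound exposure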
# Method in brief: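 Endpoint: ATP-based luminescence, 48 h drug exposure. Bortezomib at 9.2 uM final as full-kill control; DMSO vehicle as negative control; activity normalized between vehicle and cell-free wells.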
# [6] = Identifying Small Molecule Inhibitors of Pancreatic Cancer Stem Cells (SN12C, Spheroid) (AID 1259360); settings: Potency: SN12C spheroid viability; series mostly up to 46.1 µM
# Method in brief: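 After a 4 h attachment period, compounds were pinned into wells and cultures held 48 h under standard incubator conditions. Viability was then measured as CellTiter-Glo luminescence following 10 min at room temperature.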
Structure (SMILES),Potency [1],Potency [2],Potency [3],Potency [4],"activity, negative = inhibition [2]",Potency [5],Potency [6]
O=C(NC(Cc1cc(=O)[nH]c2ccccc12)C(=O)O)c1ccc(Cl)cc1 (centres undefined),inactive,inactive,inactive,inactive,–,–,–
N[C@@H](Cc1cc(I)c(Oc2cc(I)c(O)c(I)c2)c(I)c1)C(=O)O,3.72 µM (active),inactive,inactive,inactive,–,–,–
C[C@@H](c1ncncc1F)[C@](O)(Cn1cncn1)c1ccc(F)cc1F,inactive,–,–,–,–,–,–
COc1cc2nc(N3CCN(C(=O)C4CCCO4)CC3)nc(N)c2cc1OC (centres undefined),inactive,–,inactive,inactive,-3.3% [at 1.88 µM] (inactive),–,–
Cc1nc2n(c(=O)c1CCN1CCC(c3noc4cc(F)ccc34)CC1)CCCC2,inactive,inactive,inactive,inactive and 8.2 µM (active),–,–,–
CN(C)c1ccc2nc3ccc(=[N+](C)C)cc-3sc2c1,9.35 µM (active),7.94 µM (active),14.6 µM (active),3.32 µM (active) and 6.51 µM (active),–,–,–
Nc1cccc2c1CN(C1CCC(=O)NC1=O)C2=O (centres undefined),inactive,inactive,inactive,inactive,–,inactive,inactive
O=C(OC1C[C@H]2CC[C@@H](C1)[N+]21CCCC1)C(O)(c1ccccc1)c1ccccc1 (some centres undefined),inactive,inactive,inactive,inactive,–,–,–
CN(C)[C@@H](CCOc1cccc2ccccc12)c1ccccc1,26.4 µM (active),–,–,–,–,–,–
COc1cc(OC)c(C(=O)CCCN2CCCC2)c(OC)c1,inactive,inactive,inactive,inactive,–,–,–
CCc1nc(N)nc(N)c1-c1ccc(Cl)cc1,2.64 µM (active),inactive,inactive,–,–,–,–

# — PubChem BioAssay (NCATS)
